According to PubChem BioAssay:
The other results are listed elsewhere or left out. Active and inactive are the calls of the source. Cut-off read from the data, not from the text of the source, unless noted: active = inhibition above about 19%; inactive = the rest.

Tested on: T-cell receptor (TCR)-CD3 interaction, human
Test: TCR-CD3 interaction inhibitors, retest, confirmation, biochemical, fluorescence, TAMRA-labeled TCR probe (AID 652036)
Details: TAMRA-labeled TCR probe fluorescence binding assay; at 9.4 µM; hits give high values

**Q.** Which inhibition does the source give for `CCC(=O)NC(=S)Nc1ccc(NC(=O)c2ccco2)c(Cl)c1` here?
**A.** 13.4% (inactive)

**Q.** Which inhibition does the source give for `CNC(=S)NNC(=O)c1cccn(Cc2ccccc2)c1=O` here?
**A.** 46.7% (active)

**Q.** For `Cc1cc(C(=O)CCC(=O)NNC(=O)c2ccccc2O)c(C)s1`, which inhibition is on record?
**A.** 11.4% (inactive)

**Q.** With `COc1ccccc1C(=O)NNC(=O)c1ccc(NC(=O)c2ccccc2)cc1` as the compound, how does the inhibition read?
**A.** 35.5% (active)

**Q.** Which inhibition does the source give for `O=C(Nc1cccc(-c2nc3ccccc3[nH]2)c1)c1ccc(C(=O)Nc2cccc(-c3nc4ccccc4[nH]3)c2)cc1` here?
**A.** 10.8% (inactive)

**Q.** Which inhibition does the source give for `COCCCNC(=S)NNC(=O)C(O)(c1ccccc1)c1ccccc1` here?
**A.** 16.3% (inactive)

**Q.** With `O=S(=O)(O)c1cc2onnc2c2ccccc12` as the compound, how does the inhibition read?
**A.** 4.6% (inactive)

**Q.** With `Oc1ccc(N=Cc2c(O)ccc3ccccc23)cc1` as the compound, how does the inhibition read?
**A.** 4.09% (inactive)

**Q.** Which inhibition does the source give for `C=CCn1c(=O)c(C(=O)Nc2ncccc2O)c(O)c2ccccc21` here?
**A.** 16.6% (inactive)

**Q.** For `O=S1(=O)c2c(cccc2N2CCCC2)O[C@H](COCc2ccccc2)CN1C1CC1`, which inhibition is on record?
**A.** 1.77% (inactive)

**Q.** For `COc1ccc(CC(=O)N/N=C/c2cc([N+](=O)[O-])cc(Br)c2O)cc1`, which inhibition is on record?
**A.** 40% (active)

**Q.** Which inhibition does the source give for `COc1cc(C(=O)NCC2(c3ccccc3)CCCC2)ccc1OC(C)C` here?
**A.** 2.19% (inactive)

**Q.** With `CNS(=O)(=O)c1ccc2c(c1)[nH]c(=S)n2C` as the compound, how does the inhibition read?
**A.** 10.3% (inactive)

**Q.** For `COc1ccc(C(=O)NNc2cc(C)nc(NNC(=O)c3ccc(OC)cc3)n2)cc1`, which inhibition is on record?
**A.** 5.09% (inactive)

**Q.** With `CN(C)CCNC(=O)C(C(=O)c1ccccc1)n1ccccc1=O` (stereo unspecified) as the compound, how does the inhibition read?
**A.** 2.79% (inactive)

**Q.** For `Cc1cc2nc3c(=O)[nH]c(=O)nc-3n(C[C@H](O)[C@H](O)[C@H](O)CO)c2cc1C`, which inhibition is on record?
**A.** 33.3% (active)

**Q.** Which inhibition does the source give for `O=C1C(Cc2ccc(O)cc2)NC(=S)N1Cc1ccccc1` (stereo unspecified) here?
**A.** -0.37% (inactive)

**Q.** With `Cc1ncc(CO)c(/C=N/NC(=O)c2cccc(S(=O)(=O)N3CCCC3)c2)c1O` as the compound, how does the inhibition read?
**A.** 15.4% (inactive)

**Q.** For `C/C=C/C=C/C(=O)O`, which inhibition is on record?
**A.** 6.03% (inactive)

**Q.** With `CCN(C(=O)Nc1cccc2ccccc12)c1ccccc1` as the compound, how does the inhibition read?
**A.** 3.23% (inactive)

**Q.** Which inhibition does the source give for `O=C(N/N=C/c1cc([N+](=O)[O-])ccc1O)/C(=C\c1cccs1)NC(=O)c1ccccc1` here?
**A.** 35% (active)

**Q.** With `COc1ccc(/C(=N\O)c2nccc3cc(OC)c(OC)cc23)cc1OC` as the compound, how does the inhibition read?
**A.** 15.5% (inactive)

**Q.** Which inhibition does the source give for `COc1ccc(NS(=O)(=O)c2cc(NC(=O)/C=C/c3cc(OC)c(OC)c(OC)c3)ccc2N2CCCCC2)cc1` here?
**A.** 29.4% (active)

**Q.** For `COc1ccc(C(=O)NC(=S)NNC(=O)CCc2ccccc2)cc1`, which inhibition is on record?
**A.** 13% (inactive)

**Q.** With `COc1ccccc1C(=O)NNC(=O)CCN1C(=O)/C(=C\c2ccccc2)SC1=S` as the compound, how does the inhibition read?
**A.** 9.19% (inactive)

**Q.** For `CCOc1ccc(-n2c(O)c(/C=N/Nc3nnc(C)c(=O)[nH]3)c3ccccc3c2=O)cc1`, which inhibition is on record?
**A.** 26% (active)

**Q.** With `Cc1ccc(O)c(/C=N/NC(=O)COc2ccc3c(C)cc(=O)oc3c2)c1` as the compound, how does the inhibition read?
**A.** 46.1% (active)

**Q.** Which inhibition does the source give for `Cc1ccc(C(=O)NCC(=O)O)cc1S(=O)(=O)N1CCCCC1` here?
**A.** 5.08% (inactive)

**Q.** With `CN1CCN(/N=C/c2ccc(C#N)cc2)CC1` as the compound, how does the inhibition read?
**A.** 2.78% (inactive)

**Q.** For `O=c1c2ccccc2c(-c2ccccc2)nn1-c1ccccn1`, which inhibition is on record?
**A.** -0.97% (inactive)

Tested on: not listed separately
Test: Gal4-VP16 luciferase reporter inhibitors, counter-screen for COUP-TFII antagonist project, cell-based, luminescence, HEK293 (AID 687007; in the data active = inhibition above about 13%)
Details: at 8.5 µM, hits give high values

**Q.** Which inhibition does the source give for `COc1ccc(OC)c(NC(=O)c2cc(-c3cc(F)ccc3OCC3CCCO3)n[nH]2)c1` (stereo unspecified) here?
**A.** 3.7% (inactive)

**Q.** For `Cc1ccc2nc(-c3ccc(Br)cc3)cn2c1`, which inhibition is on record?
**A.** -12.3% (inactive)

**Q.** With `COc1ccc(/C=C2/SC(=O)N(CCCCCC(=O)Nc3ccccc3C(=O)O)C2=S)cc1` as the compound, how does the inhibition read?
**A.** 29.6% (active)

**Q.** With `CC[C@@H](C)[C@H](NC(=O)CCc1c(C)c2cc3c4c(oc3c(C)c2oc1=O)CCCC4)C(=O)O` as the compound, how does the inhibition read?
**A.** 22.3% (active)

**Q.** With `Cc1ccc(-c2nc(CSCC(=O)NC3CCN(Cc4ccccc4)CC3)c(C)o2)cc1` as the compound, how does the inhibition read?
**A.** 0.41% (inactive)

**Q.** With `C[C@H]1CCC/C=C/C(=O)c2c(O)cc(O)cc2CC(=O)O1` as the compound, how does the inhibition read?
**A.** 49.3% (active)

**Q.** Which inhibition does the source give for `O=C1NC[C@@H](Cc2ccc(O)cc2)N(CCc2cccc(F)c2)C1=O` here?
**A.** 4.3% (inactive)

**Q.** Which inhibition does the source give for `CN1OC[C@@H]2CN(S(=O)(=O)c3cccc(C(F)(F)F)c3)[C@H](c3ccc(-c4cc5ccccc5o4)cc3)C[C@@H]21` here?
**A.** -5.07% (inactive)

Biological target: COUP transcription factor 2 (Homo sapiens) (UniProt P24468)
Sequence (P24468 whole entry, looked up): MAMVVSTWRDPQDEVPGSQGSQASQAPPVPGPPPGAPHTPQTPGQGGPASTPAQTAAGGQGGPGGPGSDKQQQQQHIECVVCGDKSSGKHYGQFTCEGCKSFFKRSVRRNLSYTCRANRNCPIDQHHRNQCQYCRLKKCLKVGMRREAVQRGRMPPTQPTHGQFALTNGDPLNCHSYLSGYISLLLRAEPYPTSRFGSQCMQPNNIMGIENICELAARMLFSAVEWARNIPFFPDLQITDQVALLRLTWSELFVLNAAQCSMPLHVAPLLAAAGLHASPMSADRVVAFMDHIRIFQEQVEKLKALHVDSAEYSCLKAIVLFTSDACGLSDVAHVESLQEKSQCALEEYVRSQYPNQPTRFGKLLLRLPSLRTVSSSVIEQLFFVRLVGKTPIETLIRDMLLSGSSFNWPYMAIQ
Test: NR2F2 transcriptional activity inhibitors, confirmation, cell-based, luciferase reporter, HEK293, triplicate (AID 687008;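 active = mean inhibition over three repeats above a set limit taken from the earlier primary screen, cut at about 38% in these data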;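 note: 100% = cells given the luciferase reporter alone without the COUP-TF2 vector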)
Details: HEK293 NGFI-A luciferase reporter, luminescence; at 8.5 µM; hits give high values

**Q.** Which inhibition does the source give for `COc1ccc(OC)c(NC(=O)c2cc(-c3cc(F)ccc3OCC3CCCO3)n[nH]2)c1` (stereo unspecified) here?
**A.** -6.7% (inactive)

**Q.** Which inhibition does the source give for `Cc1ccc2nc(-c3ccc(Br)cc3)cn2c1` here?
**A.** 19.1% (inactive)

**Q.** Which inhibition does the source give for `COc1ccc(/C=C2/SC(=O)N(CCCCCC(=O)Nc3ccccc3C(=O)O)C2=S)cc1` here?
**A.** 17.7% (inactive)

**Q.** With `CC[C@@H](C)[C@H](NC(=O)CCc1c(C)c2cc3c4c(oc3c(C)c2oc1=O)CCCC4)C(=O)O` as the compound, how does the inhibition read?
**A.** 24.8% (inactive)

**Q.** Which inhibition does the source give for `Cc1ccc(-c2nc(CSCC(=O)NC3CCN(Cc4ccccc4)CC3)c(C)o2)cc1` here?
**A.** 22.5% (inactive)

**Q.** Which inhibition does the source give for `C[C@H]1CCC/C=C/C(=O)c2c(O)cc(O)cc2CC(=O)O1` here?
**A.** -1.02% (inactive)

**Q.** Which inhibition does the source give for `O=C1NC[C@@H](Cc2ccc(O)cc2)N(CCc2cccc(F)c2)C1=O` here?
**A.** 5.14% (inactive)

**Q.** Which inhibition does the source give for `CN1OC[C@@H]2CN(S(=O)(=O)c3cccc(C(F)(F)F)c3)[C@H](c3ccc(-c4cc5ccccc5o4)cc3)C[C@@H]21` here?
**A.** 0.77% (inactive)
